Measured values taken from paper PMC12136788.
In all, about 24,000 sequences were measured (“enrichment r”: median about 0.99, highest 2% from about 3.7 on). These entries were drawn from the full list.

T1: UNK ZnF1-3 (human, UniProt Q9C0B0 31-174)
T1 sequence: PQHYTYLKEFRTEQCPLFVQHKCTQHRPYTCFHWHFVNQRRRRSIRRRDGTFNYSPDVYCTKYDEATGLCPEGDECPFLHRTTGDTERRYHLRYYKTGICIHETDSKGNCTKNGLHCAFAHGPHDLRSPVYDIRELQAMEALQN

B1: chr14:66974463:66974464:+_ENSMUSG00000022044_ENSMUST00000074523|mus_hu|mus_mus_mus_hu_False|18_58 (ssRNA)
RNA: GGGAGUUCUACAGUCCGACGAUCUUGUAGGACGACUUAUUCAGGGGAUCGGCCAGGAAGCAGGAGCAGAACAAGGACACUAGUGGGAGCUCCUUCAUCUUCUCUUUGUAGGCAGCAAGAGUCAUGUUUCUGGGAUCUGGUGGCCAACAGAGGAUUGAGCAUCA
B2: chr5:125866394:125866395:-_ENSMUSG00000008348_ENSMUST00000136312|mus_hu|FALSE|FALSE (ssRNA)
RNA: GGGAGUUCUACAGUCCGACGAUCACAACUUUAUUGAAAGGAAAGUGCAAUGAAAUUUGUUGAAACCUUAAAAGGGGAAACUUAGACACCCCCCCUCAAGCGCAGGACCAAGUGCAGAGUGGACUCUUUCUGGAUGUUGUAGUCCAACAGAGGAUUGAGCAUCA
B3: 44041996_44042116_73_3pUTR_ENSMUSG00000034342_ENSMUST00000037644|mouse|control|control (ssRNA)
RNA: GGGAGUUCUACAGUCCGACGAUCUCGGCCGCGAGCGAGGGAAUGGAGCCGGGCGAGAAGGAGGGGCCUCUCCGGCAACCACCGCCGGCGCUCGCAGCCCAGGGAGUGAGAGGGAGGCGCCCGCCCUGAGGCGCGCCCCUGCGCCAACAGAGGAUUGAGCAUCA
B4: chr19:16212804:16212805:+_ENSG00000167460_ENST00000300933|hu_mus|hu_hu_hu_mus_False|78_78 (ssRNA)
RNA: GGGAGUUCUACAGUCCGACGAUCAACAAUUCUGGAGUGAAGGAAAGAUGUAACAUGCAAUUAAUUAAAAGCUCAGUCAGAAGGCACAUGGGCAACAAUGAUCACCCCAGCAUUCUCGCUUGGAAUGCUUAAAGACAAUCUGUUCAACAGAGGAUUGAGCAUCA
B5: chr14:54894545:54894546:-_ENSG00000100528_ENST00000216416|hu_mus|FALSE|FALSE (ssRNA)
RNA: GGGAGUUCUACAGUCCGACGAUCCUUCAUUGGUGGCGUUUUGCAUGCACUUAACUGGACCGAUUCUUCUGUGUUGUUCUAAGAGCUCACCAGAACAUAGAUCAUGCCGUAUAGGUAGUAAAAAAACGCUAGAAGGUAAAAAGCCAACAGAGGAUUGAGCAUCA
B6: chr12:96259795:96259796:+_ENSG00000139343_ENST00000266735|hu_mus|motif|central (ssRNA)
RNA: GGGAGUUCUACAGUCCGACGAUCGAGGACAUUAUUACACCUUAUUAGAACUUCGCCCAGAUGUCCAGACAGCGCCCCAUCGGUGUACUCUUCUGUAUUUGCAAGCUGCAUGUUCAUGUAGCCAUCCACGGAGACCAGGUAGCCCAACAGAGGAUUGAGCAUCA
B7: chr11:106117246:106117247:-_ENSMUSG00000020706_ENSMUST00000021048|mus_mus|motif|central (ssRNA)
RNA: GGGAGUUCUACAGUCCGACGAUCGCAGGCCUUACAAGUUAAAAGUAGAGGCUAGGAAGUAGAGUGCAAUAACUCGUAUCCGGAACGCUAGGAAGCAUCAACCAGAAGUUCUAUAUCUCUUCACAAAACUAGUGACCUCCAGUACAACAGAGGAUUGAGCAUCA
B8: chr7:20150648:20150649:-_ENSMUSG00000044709_ENSMUST00000117222|mus_mus|FALSE|FALSE (ssRNA)
RNA: GGGAGUUCUACAGUCCGACGAUCCUUGAAAGAAUAGGAAAUUAUGUCACUACAUCGAAGCAAGGCCUCGGCCUGUACACCUAUGGGAGUCUGCAGUUGGGAAACGUAGAAGUUGGCCACAUCCAGGUCUGUGGCUCCAAACUGCAACAGAGGAUUGAGCAUCA
B9: chr7:7679991:7679992:-_ENSG00000106399_ENST00000396682|hu_hu|hu_hu_hu_mus_False|18_58 (ssRNA)
RNA: GGGAGUUCUACAGUCCGACGAUCUGGGAUGAAUCUUUUCCAGCUUCCCCACGAAGCACACGGGCCGGUCGAUAUACUGAGCUAGCAUGCUGGCGUUGACGCGCGCUUUGGGGAGCUCCAUCAUGUCCUCCAUGAUUCUGCCGCCAACAGAGGAUUGAGCAUCA
B10: chrX:20248820:20248821:+_ENSMUSG00000001924_ENSMUST00000001989|mus_mus|mus_mus_mus_hu_True|48_58 (ssRNA)
RNA: GGGAGUUCUACAGUCCGACGAUCGGCGAAGUCCGUCACCACAAAGUCAGGUUCUGCCAGUGAGGCCACCAAGGAUUUAAAACUAAUCUUUUUCGGUACUUUGACCUGACUGACGAUGCCUCCACGGAUGUAGUCGGAGAAGUUCAACAGAGGAUUGAGCAUCA
B11: chr9:95013113:95013114:-_ENSG00000196305_ENST00000443024|hu_hu|hu_hu_hu_mus_False|78_78 (ssRNA)
RNA: GGGAGUUCUACAGUCCGACGAUCCUCAGUCAGAAAGGGCGUGUAAGGGGCCAUCAGUCUGCAAAGAGAAAGCAGGACACUGAACAGUGUCUCCAGAGCCAUGACACAGUCUUCCACCCCACUCUCACCCUUUAACCUCCUCCUCAACAGAGGAUUGAGCAUCA
B12: chr16:45382771:45382772:-_ENSMUSG00000022661_ENSMUST00000163230|mus_mus|mus_mus_mus_hu_True|48_88 (ssRNA)
RNA: GGGAGUUCUACAGUCCGACGAUCCUGGGUCAUGUUAUAAGACAAAUGGAUAGGGAGGGCAUGCUUCUCAAAAAAUGUGAGCUAUUGACUAAGACUAACAAUAUUUAUCUAGCUAUAAAAAUAAGUUAAAUGAAUAAGUUAAGACAACAGAGGAUUGAGCAUCA
B13: chrX:148369326:148369327:+_ENSMUSG00000025261_ENSMUST00000112622|mus_hu|FALSE|FALSE (ssRNA)
RNA: GGGAGUUCUACAGUCCGACGAUCCUUGUCUCGCAUUGAAUCAUUAGCUGUGCACAUCAACACAUUCCAAGCACAAAUUAAGAAAUGCAAACAGAACAAAAAAAUAUAUAUAUAUAUAAUUUUUUCCCCUAUCCAAAGGUUUCACAACAGAGGAUUGAGCAUCA
B14: 52112337_52131274_754_3pUTR_ENSMUSG00000022637_ENSMUST00000114471|mouse|control|control (ssRNA)
RNA: GGGAGUUCUACAGUCCGACGAUCAUCAAUGGUUGACUUCAGAGCCAUUGCUUCCAGGCCAGAGCUGAUCUGAUGGACCUCAUGCAGGCACUGUCUGAAGACUUUCCAUGGUACAAUAGUUUUGUCUCCAAAAAACUUCCUCCACAACAGAGGAUUGAGCAUCA

molecular target: T1, UNK ZnF1-3; experiment: nsRBNS (natural sequence RNA bind-n-seq); RBNS binding buffer (assumed for nsRBNS): 25 mM Tris pH 7.5, 150 mM KCl, 3 mM MgCl2, 0.01% Triton X-100, 500 ug/ml BSA, 20 U/ml SUPERase-In, 4 C; UNK is unkempt and MSI1 is Musashi-1; names of the RNAs are library labels; protein concentration not given here; high values mean tight binding

Row | Binder | binding signal
1 | B1 | 2.28 enrichment R
2 | B2 | 1.57 enrichment R
3 | B3 | 0.497 enrichment R
4 | B4 | 1.31 enrichment R
5 | B5 | 1.42 enrichment R
6 | B6 | 0.83 enrichment R
7 | B7 | 1.8 enrichment R
8 | B8 | 0.807 enrichment R
9 | B9 | 0.939 enrichment R
10 | B10 | 1.04 enrichment R
11 | B11 | 1.44 enrichment R
12 | B12 | 2.26 enrichment R
13 | B13 | 0.406 enrichment R
14 | B14 | 0.85 enrichment R
